Shiga toxin inh = inhibitors of Shiga toxin in Vero cells | 290,000 tested, 9.2% active | inhibition, % at 38.7 µM | Vero cells, Shiga toxin protein synthesis inhibition reporter; in the data active = inhibition mostly above about 28%, no sharp cut-off; inactive = mostly below about 43%; note: 0% is about no effect
Pf growth 48h = P. falciparum growth inhibition at 48 hours (one generation); P. falciparum luciferase growth in erythrocytes, 48 h; Potency, µM (highest dose often 28.7 µM), for the others: top-dose activity change, negative = inhibition, usual class: inhibitors; 310,000 tested, 5.9% active; AID 504832; active = well fitted inhibition curve with a large enough effect; inconclusive = small, poorly fitted or top-dose-only effect, or another doubt; inactive = no such curve, though single readings can be large or run the other way; note: potency is the fitted concentration of half-maximal effect; % is set by controls: 0 for no effect and ±100 for the full control effect
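Luciferase-expressing P. falciparum in infected erythrocytes (2% hematocrit, 0.1% parasitemia final) in RPMI 1640/0.5% Albumax were exposed to compound for 48 hours at 37 C, 5% CO2; growth read as luminescence.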
NS1 inh = inhibitors of influenza NS1 protein function. Potency, µM (doses to about 46.1 µM), without a hit: at the highest dose activity, positive = more growth. 270,000 tested, 0.4% active; note: potency is the fitted concentration of half-maximal effect; actives are rising curves; nearly all actives have a fitted effect of over 50% in size
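Read-out: OD600 growth recovery of NS1-expressing budding yeast. Cells grown overnight at 30C in -URA glucose medium, washed, resuspended and diluted 1:100 in 2% galactose assay medium, pH 6.0. Same strain lacking NS1 served as positive control.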
Cycloheximide cs = affects cycloheximide protein synthesis inhibition readout, counter-screen; AID 2314; max response, %; cell reporter, cycloheximide protein synthesis inhibition counterscreen; 300,000 tested, 12% active; in the data active = max response mostly above about 13%, no sharp cut-off; inactive = mostly below about 14%; note: read at 38.3 µM for the half of the compounds with a filed dose; 0% is about no effect
Pf growth 96h = P. falciparum growth inhibition at 96 hour, primary screen for plastid delayed-death inhibitors; P. falciparum luciferase reporter growth, 96 h; 320,000 tested, 6.9% active; Potency, µM (series often up to 28.7 µM), for inactives: top-dose activity change, negative = inhibition, usual class: inhibitors; active = well fitted inhibition curve with a large enough effect; inconclusive = small, poorly fitted or top-dose-only effect, or another doubt; inactive = no such curve, though single readings can be large or run the other way; note: potency is the fitted concentration of half-maximal effect; % is set by controls: 0 for no effect and ±100 for the full control effect
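P. falciparum expressing integrated firefly luciferase, in erythrocytes at 2% hematocrit, 0.05% parasitemia, incubated with compounds 96 h at 37 C, 5% CO2. Growth inhibition read as loss of luminescence; two-generation exposure targets delayed-death apicoplast inhibitors.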
SARS PLP yeast = inhibitors of SARS-CoV papain-like protease in yeast. S. cerevisiae expressing SARS-CoV PLpro, growth rescue. Potency, µM (doses to about 32.9 µM), without a hit: top-dose activity, positive = growth rescue, actives largely listed as activators. 330,000 tested, 0.19% active. AID 485353; note: potency is the fitted concentration of half-maximal effect; 0% is about no effect; nearly all actives have a fitted effect of over 55% in size
* hit, by the source's call; u = inconclusive; x = no result shown; + = active, no number; [ ] = remark or other dose. Compounds with a hit are over-represented: about 21% of the library has one in this group of screens. Unless noted, calls come from the whole dose curve.

SMILES	Shiga toxin inh	Pf growth 48h	NS1 inh	Cycloheximide cs	Pf growth 96h	SARS PLP yeast
Cc1cccc(N2CCN(C(=O)NC(C)c3ccc(F)c(F)c3)CC2)c1C (stereo not drawn)	3	12µM*	-9%	-3	12µM*	-4%
COC(=O)CC1C(=O)NCCN1C(=O)c1ccc(Cl)cc1 (stereo not drawn)	-8	7%	-5%	-3	10%	6%
CCOC(=O)C1CCCN(C(=O)c2ccc(C)c([N+](=O)[O-])c2)C1 (stereo not drawn)	-7	-19%	0%	-2	u	8%
CC1CCC(C(C)C)C(OCC(O)CNC(C)C)C1 (stereo not drawn)	-24	u	6%	2	u	-1%
Oc1ccc(/C=N/n2cc(-c3ccccc3)[nH]c2=S)cc1	13	u	x	10	u	0%
CCOC(=O)c1c(NC(=O)COC(=O)c2ccc(O)cc2)sc(C(=O)N(C)C)c1C	12	12µM*	-9%	5	u	-1%
COc1cc(CC(=O)OCc2ccccc2F)cc(OC)c1OC	8	17%	-20%	1	15%	0%
CCOCCn1c(SCc2ccc(F)cc2)nc2c1c(=O)[nH]c(=O)n2C	-16	x	-4%	0	u	-3%
Cc1ccc(Cn2c(=O)c3ccccc3n3nc(C)cc23)cc1	21	u	4%	2	u	0%
COc1ccc(OC)c(Cc2nnc(CCC(=O)N3CCN(C4CCCC4)CC3)o2)c1	99*	4%	0%	40*	-11%	4%
COc1ccc(CCNC(=O)N[C@@H](Cc2ccccc2)C(=O)O)cc1	20	14%	-1%	3	3%	1%
COc1cc(C=O)ccc1OCc1ccccc1Br	74*	113%	-38%	61*	36%	3%
COC(=O)[C@@]1(Cc2ccc(OC)cc2)[C@H]2c3cc(C(=O)N(C)C)[nH]c3C[C@H]2CN1C(=O)c1ccccc1	-17	4.7µM*	-24%	-3	u	17%
CCNc1nc(NCC)n2c(SCC(=O)Nc3ccc(CC)cc3)nnc2n1	x	10µM*	x	x	u	-7%
COc1cc(/C=N/N=C(N)N)ccc1OCc1ccc(Cl)cc1	76	u	5%	40*	-3%	-1%
Cc1ccc(S(=O)(=O)NC(CC(C)C)C(=O)Nc2nccs2)cc1 (stereo not drawn)	-47	u	4%	-2	x	-5%
COc1ccccc1CCNC(=O)C(=O)NCC1OCCCN1S(=O)(=O)c1ccc(F)cc1C (stereo not drawn)	-4	-28%	-11%	-2	u	-3%
Cc1ccc(NC(=O)c2ccc(Nc3c([N+](=O)[O-])cc([N+](=O)[O-])cc3[N+](=O)[O-])cc2)cc1	-15	5.2µM*	23%	-4	22%	5%
CC(=O)Nc1ccc(C(=O)CS(=O)(=O)c2ccc(C)cc2)cc1	25	13%	2%[9.22 µM]	8	14%	11%
COc1ccc(CCN(C)C(=O)CSc2nnc(C3CC3)n2N)cc1OC	x	-1%	x	x	1%	-1%
Cc1nnc(N/N=C/c2cc(C)n(-c3ccc(F)cc3)c2C)n1N	4	-21%	-19%	24*	50%	-9%
O=C(CCNS(=O)(=O)c1ccccc1)OCC(=O)c1ccc(Br)cc1	x	-22%	x	x	21%	4%
Cc1ccc(S(=O)(=O)N(C)C)cc1NC(=O)CCNC(=O)c1ccco1	7	1%	4%	2	0%	-1%
CCOCC(=O)Nc1c(C(=O)Nc2ccccc2OC)oc2ccccc12	25	-21%	-5%	10	0%	5%
Oc1cc2c(cc1CN1CCN(c3ccccc3)CC1)CCC2	14	1.7µM*	-4%	-2	2.6µM*	2%
SMILES	Shiga toxin inh	Pf growth 48h	NS1 inh	Cycloheximide cs	Pf growth 96h	SARS PLP yeast
COc1cccc(NC(=O)COC(=O)c2ccco2)c1	41*	-12%	-6%	12*	-8%	-2%
COc1ccccc1NC(=O)C1=C(C)Nc2nc(-c3cccs3)nn2C1c1cccnc1 (stereo not drawn)	-15	x	0%	-6	u	-7%
CCOC(=O)Cc1csc(N/N=C/c2ccccc2)n1	104*	180%	-4%	61*	5%	16%
O=C(Nc1ccc(-c2nc3cccnc3s2)cc1)c1ccco1	74*	-39%	-11%	34*	-23%	-18%
CCc1ccc(/C=C2/SC(=S)N(CC(=O)Nc3nc4ccccc4s3)C2=O)cc1	78*	52%	10%	22*	201%	-4%
COc1ccccc1-c1oc2ccccc2c1-c1ccc2cc[nH]c2c1	x	2.1µM*	x	x	u	1%
Cc1sc2ncn(-c3ccccc3)c(=O)c2c1C	-4	5%	-5%	2	-55%	0%
CCOC(=O)C1=C(O)/C(=C\c2cccs2)N=C1C	-13	-24%	2%	-1	u	-14%
CCN(CC)c1ccc(/C=N/NC(=O)Cc2cccs2)cc1	31	-1%	-22%	33*	u	-18%
Cc1ccccc1-c1nn(-c2ccc(F)cc2F)cc1CNCCN(C)C	-4	u	8%	-2	13µM*	-2%
O=C(N/N=C/c1ccc2ncccc2c1)c1ccco1	-2	132%	x	9	234%	-14%
Cc1ccc(NC(=O)c2ccco2)c(NC(=O)c2ccccc2)c1	-6	16%	-4%	-6	-28%	-2%
CCCCCCCCCC[n+]1cccc(C(=O)N(CC)CC)c1	-8	3.7µM*	2%	-1	3.7µM*	-16%
CC(=O)/C(=N\Nc1ccccc1)Sc1nnc(-c2ccccc2)n1-c1ccccc1	3	-27%	3%	-4	u	5%
COc1ccccc1C1CC(c2cccs2)=NN1C(=O)CCC(=O)O (stereo not drawn)	-2	-8%	4%	-2	u	-7%
CC(=O)Nc1ccc(NC(=O)C(C)OC(=O)CSCc2cccc(Cl)c2)cc1 (stereo not drawn)	x	25%	x	x	20%	6%
COc1ccc(C2SCC(=O)N2c2ccc(OC)cc2)cc1 (stereo not drawn)	15	3%	5%	-2	374%	2%
O=C(N/N=C/c1ccc(-c2ccccc2[N+](=O)[O-])o1)[C@H]1C[C@@H]1c1ccccc1	+	0%	-8%	31*	25%	-18%
Cc1cc(C)c2nc(C)cc(Nc3ccc(C(=O)NCCO)cc3)c2c1	-3	10µM*	3%	1	12µM*	0%
COc1cccc(OCc2cc(C3Nc4ccccc4C(=O)N3Cc3ccco3)ccc2OC)c1 (stereo not drawn)	14	8.3µM*	16%	8	-7%	-8%
CCc1cc(=O)oc2c3c(cc(OCC(=O)NCc4cccnc4)c12)OC(C)(C)CC3	13	9.3µM*	-12%	7	u	10%
Cc1ccccc1S(=O)(=O)Cc1ccc(C(=O)NC2CC2)o1	-4	4%	-4%	6	-29%	2%
CN(C(=O)CNc1ccccc1Cl)C1CCS(=O)(=O)C1 (stereo not drawn)	x	x	x	x	x	20%
CCOC(=O)c1ccccc1NC(=O)c1ccc2c(SCC(=O)O)c3c(nc2c1)CCCC3	-3	2.3µM*	25%	-2	u	-1%

Compound activity: PubChem BioAssay, National Center for Advancing Translational Sciences (NCATS)
